Shown are actives, neighbours in structure and some others; about 1.6% of the full set was active somewhere.
KCNQ2 inh: blocks the rat KCNQ2 potassium channel. O88943. CHO-K1 KCNQ2, FluxOR thallium flux, 20 min; active compounds read low. B-score at 10 µM. 1.1% of 310,000 active;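 active = fluorescence ratio B-score at most minus 3 library SDs, with starting brightness B-score within 2 library SDs, cut at about -5.5 in these data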
KCNQ2 enhance: KCNQ2 (rat) channel potentiation; AID 2239; B-score at 10 µM; CHO-K1 KCNQ2, FluxOR thallium flux fluorescence; active compounds read high; 0.54% of 310,000 active; O88943;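 active = fluorescence ratio B-score at least 3 SD of library B-scores, with initial fluorescence B-score within 3 of them, cut at about 5.3 in these data; same plate scores as AID 2156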;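 note: B-score of peak minus minimum over baseline fluorescence ratio after K+ and Tl+ stimulus; positive B-score means potentiation of KCNQ2 with more thallium influx and brighter signal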
KCNQ2 inh conf: confirmation of rat KCNQ2 potassium channel inhibitors; KCNQ2-expressing cells, thallium flux, inhibition; active compounds read low; 57% of 1,000 active; AID 493025; activity change, negative = inhibition, % at 10 µM; shares compounds with KCNQ2 inh
KCNQ1 spec: KCNQ2 inhibitor that also affects human KCNQ1 channel. shares compounds with KCNQ2 inh. KCNQ1-expressing cells, FluxOR thallium flux fluorescence; active compounds read low. 15% of 1,000 active. AID 493026. activity change, negative = inhibition, % at 10 µM;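 active = activity change at least 3 SD of negative controls below their mean in both duplicate wells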;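 note: CHO cells stably transfected with KCNQ1 and depolarized by potassium stimulus; peak minus minimum fluorescence over baseline after thallium addition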
CHO parental ctr: counter-screen for KCNQ2 inhibitors: effect in parental CHO cells; activity change, % at 10 µM; shares compounds with KCNQ2 inh; thallium flux counter-screen; active compounds read low; 14% of 1,000 active
KCNQ2 patch conf: blocks rat KCNQ2 current in automated patch clamp; shares compounds with KCNQ2 inh; KCNQ2-expressing cells; calls only at 10 µM; 49% of 550 active; AID 588531
Hits are given with their value; 0 = inactive; - = no result shown; + = active, no number. Unless noted, the rule behind the calls is not given here.

SMILES	KCNQ2 inh	KCNQ2 enhance	KCNQ2 inh conf	KCNQ1 spec	CHO parental ctr	others
C/C(=C/C=N/Nc1nc(N2CCCCC2)nc(N2CCCCC2)n1)c1ccccc1	-7.2	0	-29%	0	0	KCNQ2 patch conf=0
COC(=O)C1CCN(C(=O)/C(C)=C\c2ccccc2)CC1	0	-	-	-	-
CC(=O)c1ccc(NC(=O)CC(C)S(=O)(=O)c2ccc3c(c2)CCN3C(C)=O)cc1 (centres undefined)	0	-	-	-	-
Cc1cc(Br)ccc1OCC(=O)NNC(=O)Cc1ccccc1	0	0	-	-	-
COc1cccc(NC(=O)NCCc2ccc(Cl)cc2)c1	0	-	-	-	-
Nc1nc(SCC(=O)Nc2ccc(Cl)cn2)n[nH]1	0	0	-	-	-
Cc1cccc(N2CCN(C(=O)C(Cc3ccccc3)n3cccc3)CC2)c1C (centres undefined)	-13	0	-43%	-34%	-31%	KCNQ2 patch conf=0
O=C(O)c1cccnc1Br	0	0	-	-	-
CC1(C)CC(=O)C(C(c2ccc(F)cc2)C2C(=O)CC(C)(C)CC2=O)C(=O)C1	0	-	-	-	-
COc1ccccc1CCN=C(N)NS(=O)(=O)c1ccccc1F	0	0	-	-	-
COc1ccccc1NC(=O)NNC(=O)CCc1ccccc1	0	0	-	-	-
Cc1ccc(S(=O)(=O)c2ccc(C)cc2)cc1	0	0	-	-	-
Cc1ccc(NC(=S)NC(=O)c2ccc(Br)o2)c(C)c1	0	0	-	-	-
CC(C)(C)c1csc(N/N=C/c2cccnc2)n1	0	0	-	-	-
CCN(CC)CCNc1nc(C(F)(F)F)nc2c1nnn2Cc1ccccc1	0	0	-	-	-
Cc1ccc(C(C(=O)NCc2ccc(F)cc2)N(C(=O)c2csnn2)C2CC2)o1 (centres undefined)	-8.7	0	-20%	0	0	KCNQ2 patch conf=+
O=C(NC1c2ccccc2-c2ccccc21)N1CCOCC1	-7	0	-28%	0	0	KCNQ2 patch conf=+
Cc1cc(C)nc(NC(=O)c2cc(-c3ccc4c(c3)OCO4)nc3ccccc23)c1	-7.73	0	-31.5%	0	0	KCNQ2 patch conf=+
CN(C(=O)C1CCN(S(=O)(=O)c2ccccc2)CC1)c1c(N)n(Cc2ccccc2)c(=O)[nH]c1=O	0	-	-	-	-
Cc1cccc(-c2nc(CN3CCCC(C(=O)NC4CCCCCC4)C3)c(C)o2)c1 (centres undefined)	-9.66	0	-27.5%	0	0	KCNQ2 patch conf=+
CCN(CC)C(=O)c1c2c(nc3ccccc13)-c1ccccc1CC2	-8.8	0	0	0	0
Cc1ccccc1OCc1nc2ccccc2c(=O)n1/N=C/c1ccco1	-8.9	0	-33%	0	0	KCNQ2 patch conf=+
COc1ccc(NS(=O)(=O)c2ccc3c(c2)N(C(C)=O)CC(C)S3)c(OC)c1 (centres undefined)	0	-	-	-	-
Cc1cc(CN2CCN(CCC#N)CC2)c(O)c(C2(C)CCCCC2)c1	-7.38	0	0	0	0
CCOC(=O)N1CCC(N2Cc3cccc(C(=O)Nc4ccc(OCC)cc4)c3C2=O)CC1	0	-	-	-	-
SMILES	KCNQ2 inh	KCNQ2 enhance	KCNQ2 inh conf	KCNQ1 spec	CHO parental ctr	others
CCN(CC)CC(=O)Nc1sc(C)cc1C(=O)c1ccc(C)cc1	-6.69	0	-23.0%	0	0	KCNQ2 patch conf=0
O=C(CCCC1=NS(=O)(=O)c2ccccc2N1)N1CCN(c2ccc([N+](=O)[O-])cc2)CC1	0	0	-	-	-
Clc1ncnc2scc(-c3ccccc3)c12	0	0	-	-	-
C/C(=C\C(=O)c1ccccc1)Nc1ccc(Cl)c(Br)c1	0	0	-	-	-
c1ccc(CCNc2nc(-c3ccccn3)nc3ccccc23)cc1	-8.6	0	-29%	0	0	KCNQ2 patch conf=0
COc1cc(-c2cc(C(=O)Nc3ccc(S(N)(=O)=O)cc3)c3ccccc3n2)cc(OC)c1OC	0	-	-	-	-
Cc1ccc(C)c(NC(=O)c2sc(Cl)nc2-c2ccccc2)c1	-8	0	0	0	0
CN(C)c1ccc(/C=C(\C#N)C(=O)c2ccccc2)cc1	0	0	-	-	-
CN(CC(=O)Nc1ccccc1Br)C(=O)c1ccccc1-c1nc2ccccc2s1	0	-	-	-	-
COc1ccc(C2=NN(c3nc(-c4ccc(CNC(C)=O)cc4)cs3)C(c3ccco3)C2)cc1 (centres undefined)	0	-	-	-	-
COCCN(C(=O)c1ccc(OCC(C)C)cc1)c1c(N)n(Cc2ccccc2)c(=O)[nH]c1=O	0	-	-	-	-
CC(CN1CCCCC1)OC(=O)COc1ccc(Br)cc1 (centres undefined)	0	0	-	-	-
COc1ccc2[nH]c3c(NCCC4=CCCCC4)ncnc3c2c1	-9.1	0	0	0	0
CC(C)CN(C(=O)c1ccc(F)cc1F)c1c(N)n(CC(C)C)c(=O)[nH]c1=O	0	-	-	-	-
COc1cc2c(cc1NC(=O)C(c1ccccc1)c1ccccc1)CCCC2	-7.1	0	-34%	0	0	KCNQ2 patch conf=+
Cc1ccn2c(/C=N/OCc3ccc(F)cc3)c(-c3ccc(Cl)cc3)nc2c1	-9	0	-26%	0	0	KCNQ2 patch conf=+
O=c1[nH]c2ccc(S(=O)(=O)NCc3ccccc3)cc2[nH]1	0	0	-	-	-
O=C(O)c1ccc(NC(=S)NC(=O)c2cccc(COc3ccccc3)c2)cc1	0	-	-	-	-
CC(NC(=O)/C=C/c1ccco1)c1nc2ccccc2n1Cc1cccc(Cl)c1 (centres undefined)	0	-	-	-	-
O=C(Nc1nnc(-c2ccc(Cl)cc2)o1)Nc1ccccc1F	0	-	-	-	-
CC(C)[C@H]1CN=C2N(CCNC(=O)CCC3CCCCC3)[C@H](Cc3ccc(O)cc3)CN21	0	-	-	-	-
COc1ccccc1CNC(=O)CN1C(=O)C(C)N(c2ccc(C)cc2)C1=O (centres undefined)	-7.5	0	0	0	0
Cc1ccc(/C(N)=N/OC(=O)N2c3ccccc3Sc3ccccc32)cc1	-8.51	0	-26.5%	0	0	KCNQ2 patch conf=+
CCn1nc(C(=O)Nc2ccccc2N2CCCC2)c2ccccc2c1=O	-8	0	-38%	0	0	KCNQ2 patch conf=0
O=C(N/N=C/c1ccc(OCc2ccccc2)cc1)c1ccco1	0	0	-	-	-
SMILES	KCNQ2 inh	KCNQ2 enhance	KCNQ2 inh conf	KCNQ1 spec	CHO parental ctr	others
O=C(O)c1cc(Cl)c(Cl)cc1C(=O)N(Cc1ccccc1)Cc1ccccc1	-7.45	0	-30.0%	0	0	KCNQ2 patch conf=+
CN(CC(=O)Nc1ccc(Cl)c(C(F)(F)F)c1)C(=O)c1ccc(N2CCOCC2)c([N+](=O)[O-])c1	0	0	-	-	-
CC1(C)Cc2cccc(OCC(=O)NCCOc3ccccc3)c2O1	0	-	-	-	-
COc1ccccc1CNC(=O)CSc1ccc(Br)cc1	0	-	-	-	-
Cc1cc(C)n(-c2nc3ccccc3c(=O)n2OCc2ccc(Cl)cc2)n1	-7.6	0	0	0	0
Brc1ccc(-c2noc(COc3ccc4c(c3)CCC4)n2)o1	0	-	-	-	-
CCn1cnc2c1c(=O)n(Cc1csc(-c3ccccc3)n1)c(=O)n2Cc1ccccc1	-9.4	0	-16%	0	0	KCNQ2 patch conf=0
COc1ccccc1CNC(=O)CSC1=NCCS1	-6.8	0	0	0	0
C=C1SC(Nc2c(C)cccc2C)=NC12CCCCC2	0	-	-	-	-
CC(=O)Oc1ccc(C(=O)N2c3ccccc3NC(=O)C2C)cc1 (centres undefined)	0	-	-	-	-
Cc1ccc(C(=O)N[C@@H](C)CN2C3=NC[C@H](C(C)C)N3C[C@H]2Cc2ccc(O)cc2)cc1Br	0	-	-	-	-
CCC(=O)c1ccc(OCC(O)CNC(C)c2ccccc2)cc1 (centres undefined)	0	0	-	-	-
CC(C(=O)NCC1CCCCC1)N(C)Cc1ccc(Cl)cc1 (centres undefined)	-6.7	0	0	0	0
Cc1ccc(NC(=O)COc2cccc(C)c2C)cc1S(=O)(=O)N1CCCCCC1	-8.8	0	-36%	-32%	-24%	KCNQ2 patch conf=0
CCCc1cc(=O)[nH]c(SCC(=O)c2cc(C)n(CCOC)c2C)n1	0	0	-	-	-

Compound activity from PubChem.
